This is part of a sample that, as a whole, favours compounds with a hit. Of some 83,000 tested, about 20% had one in any assay.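 Plates (96-well) were seeded with cells, treated with compound at one concentration, and incubated for 48 hours before percent growth was determined.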 The source made the active and inactive calls. The calls were made as follows: active = growth percent below 10; inactive = the rest.
Key:
Test in all cases: NCI-60 one-dose screen, 48 h (100 = growth as untreated, 0 = no growth, -100 = all killed)
Details in all cases: 10 µM unless noted
[1] = test system: DU-145 prostate
[2] = test system: K-562 leukemia
[3] = test system: MALME-3M melanoma
[4] = test system: MDA-MB-231 breast
[5] = test system: RXF 393 renal
[6] = test system: SF-268 CNS
[7] = test system: SF-295 CNS
[8] = test system: SF-539 CNS
[9] = test system: UACC-257 melanoma
[10] = test system: M14 melanoma
[11] = test system: HCT-15 colon
[12] = test system: HT29 colon
[13] = test system: SNB-75 CNS
[14] = test system: SNB-19 CNS
[15] = test system: U251 CNS
[16] = test system: PC-3 prostate
[17] = test system: SK-MEL-5 melanoma
[18] = test system: UACC-62 melanoma
[19] = test system: LOX IMVI melanoma
[20] = test system: SK-MEL-28 melanoma

Measured: growth

COc1cccc(C(=O)OCCn2nc3c4c(cccc42)C(=O)c2ccccc2-3)c1O
active: [8] 9.58%
inactive: [1] 54.7% | [2] 13.7% | [3] 62.6% | [4] 62.2% | [5] 53% | [6] 55.8% | [7] 17.1% | [9] 79.4% | [10] 36.2% | [11] 28% | [12] 79.3% | [13] 22.8% | [14] 38.3% | [15] 33.9% | [16] 20.5% | [17] 36.4% | [18] 31.3% | [19] 37.6% | [20] 72.5%

Cc1nccc2c3ccc(OCc4cn(-c5ccc(Cl)cc5)nn4)cc3n(CC(C)C)c12
active: [2] 8.22% | [3] 0.392% | [5] 0.754% | [9] 4.16% | [12] 1.3% | [17] -78.3% | [19] 3.05%
inactive: [1] 54.1% | [4] 27.8% | [6] 57.3% | [7] 15.4% | [8] 22.2% | [10] 23.2% | [11] 18.7% | [13] 55.8% | [14] 38.9% | [15] 26.9% | [16] 17.4% | [18] 24.2% | [20] 25.2%

O=C(Nc1nccs1)c1noc2ccccc12
inactive: [1] 107% | [2] 87.7% | [3] 96.8% | [4] 91.3% | [5] 110% | [6] 103% | [7] 101% | [8] 95.6% | [9] 90.6% | [10] 96% | [11] 92.8% | [12] 99.5% | [13] 87.9% | [14] 93.5% | [15] 98.5% | [16] 80% | [17] 91.5% | [18] 88% | [19] 95.8% | [20] 103%

COc1ccc(-n2nc(C(=O)NCC(=O)O)nc2-c2ccccc2)cc1
inactive: [1] 111% | [2] 93.4% | [3] 92.4% | [4] 108% | [5] 120% | [6] 99.3% | [7] 107% | [8] 97.2% | [9] 97.1% | [10] 102% | [11] 113% | [12] 98.7% | [13] 103% | [14] 100% | [15] 107% | [16] 103% | [17] 100% | [18] 102% | [19] 94.1% | [20] 108%

Reference: PubChem BioAssay (NCI)
